According to ChEMBL document CHEMBL3988442, “University of Dundee, Small-Polar-MMV Screening Library” (2021):

Experiments:
[1] = molecular target: T1, Aspartate--tRNA(Asp/Asn) ligase (Mycobacterium tuberculosis (strain ATCC 25618 / H37Rv)) (UniProt P9WFW3); assay: Assay for Asp RNA synthetase-1 from Mycobacterium tuberculosis; assay type: functional; design: scale not given: direction of the effect not stated beside the values; conditions: 30 µM; further: in the data most compounds retested in dose-response had high values
T1 sequence (whole entry): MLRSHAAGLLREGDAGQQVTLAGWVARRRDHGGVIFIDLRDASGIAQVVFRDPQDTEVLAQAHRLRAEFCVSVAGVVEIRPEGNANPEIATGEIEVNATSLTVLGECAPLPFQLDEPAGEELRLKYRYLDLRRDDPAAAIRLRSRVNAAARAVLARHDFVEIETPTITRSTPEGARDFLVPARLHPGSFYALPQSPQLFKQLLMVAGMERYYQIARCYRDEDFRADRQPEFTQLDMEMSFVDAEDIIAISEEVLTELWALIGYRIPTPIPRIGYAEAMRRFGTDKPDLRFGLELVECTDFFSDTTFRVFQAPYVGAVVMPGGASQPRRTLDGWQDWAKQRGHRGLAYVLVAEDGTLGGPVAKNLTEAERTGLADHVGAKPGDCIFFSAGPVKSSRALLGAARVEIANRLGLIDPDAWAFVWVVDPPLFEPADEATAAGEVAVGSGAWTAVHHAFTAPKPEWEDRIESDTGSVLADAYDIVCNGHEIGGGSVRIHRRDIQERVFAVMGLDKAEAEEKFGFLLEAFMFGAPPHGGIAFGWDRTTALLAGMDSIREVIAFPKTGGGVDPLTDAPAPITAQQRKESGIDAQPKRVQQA

[2] = molecular target: Shiga toxin 2 (Escherichia coli O157:H7) (UniProt P09385+P09386); assay: E. coli 0.157:H7 Shiga Toxin SOP - stx2 screening assay; assay type: functional; design: scale not given: direction of the effect not stated beside the values; conditions: 30 µM

SMILES | Percent Effect [1] [%] | Percent Effect [2] [%]
O=C(CCc1ccsc1)N1CCC(Cc2ccc(CO)cc2)C1 (stereo not drawn) | 0.501 | -19.1
Cc1cc(C)n(CC2CCCN2C(=O)c2ccc3c(c2)OCO3)n1 (stereo not drawn) | -1.99 | -23.4
CCc1nc(CN(C)C2CCN(Cc3cnc(C)cn3)C2)no1 (stereo not drawn) | 1.14 | -48.2
NS(=O)(=O)CCNC(=O)c1nnn(-c2ccc(F)cc2)c1C1CC1 | -3.36 | -8.62
COCC(=O)N1CCO[C@H]2[C@H](OC)CC[C@@H]21 | 9.03 | 2.73
CCc1ccc(C(=O)N2CCN(CCS(C)(=O)=O)CC2)o1 | -3.52 | 24.9
CC(C)(C)NC(=O)C1CSCN1S(=O)(=O)c1ccc(F)cc1 (stereo not drawn) | 5.02 | 1.58
CN1CCN(c2ncccc2CNc2ncccc2C#N)CC1 | 3.68 | 2.01
CC(=O)N1CCN([C@@H]2CC[C@@H](NC(=O)c3cncc(C)c3)[C@H]2O)CC1 | -1.5 | -14
CCn1ccnc1CN1CCC(CNC(=O)c2ccc(C)nc2)C1 (stereo not drawn) | -0.565 | -34.1
O=C(c1ccc(F)cc1)N1CCC2(CCCN2CC2CC2)CC1 | -2.16 | -20.9
COCc1ccc(CN2CCC(O)(Cn3ccc4ncccc43)CC2)o1 | 0.485 | -34.6
CC(C)c1nn(C)c(N2CCOCC2)c1CN[C@H](C)CO | -1.94 | 30.8
Cc1nc(CN(C)C2CCN(Cc3ccc4ccccc4n3)C2)no1 (stereo not drawn) | 3.73 | -68.9
CC1Cc2ccccc2N1Cc1occc1C(=O)OCC(N)=O (stereo not drawn) | -3.97 | -1.38
CCCc1nc(C)c(C(=O)NCCN2CCN(CC)CC2)s1 | -0.278 | -15.4
CCc1noc(C(C)N2CCN(Cc3noc(C)n3)CC2)n1 (stereo not drawn) | -5.46 | -10.9
CN(CC1CC1)c1ccc2ccc(C(=O)NCCN3CCOCC3)cn12 | -0.228 | -88.6
O=C(CCc1ccc(O)cc1)N1CCC(Cc2ccc(CO)cc2)C1 (stereo not drawn) | -0.39 | -14.8
